Values joined by “and” are separate entries in the source; they are usually repeats but may differ in a detail not shown here. Identical values can stand only once. Some structures have more than one record in an assay (separate samples or runs), and their calls can disagree. Active and inactive are the calls of the source. Unless noted, the call rests on the fitted dose curve; in most records, active means well fitted curve in the direction sought with a large enough effect in the repeat runs; inconclusive means weak or mixed curves; inactive means no such curve, though single readings can be large; an effect the other way counts as inactive or inconclusive.
Columns and labels:
[1] = qHTS assay for small molecule agonists of the p53 signaling pathway (AID 651631; calls by dose curve; further: nearly all actives have a fitted effect of over 15% in size)
Summary of the method: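 Beta-lactamase reporter activity under p53 response elements was quantified in HCT-116 cells by FRET fluorescence, following 16 h incubation with test compounds at 37 °C and 2 h substrate development at room temperature.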

[2] = qHTS assay for small molecules that induce genotoxicity in human embryonic kidney cells expressing luciferase-tagged ATAD5 (AID 651632); further: nearly all actives have a fitted effect of over 15% in size
Summary of the method: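 ATAD5-luc HEK293T, 2,000 cells/well; cpd or DMSO pin-transferred; 16 hr, 37C/5% CO2; Amplite 30 min RT; luminescence.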

[3] = qHTS assay for small molecule agonists of the p53 signaling pathway - cell viability (AID 651633; calls by dose curve;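 further: p53RE-bla HCT reporter cells with a stable beta-lactamase p53 reporter; nearly all actives have a fitted effect of over 30% in size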)
Summary of the method: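 Viability counter-read: CellTiter-Glo luminescence (30 min, room temperature) in the same p53RE-bla plates. These plates had been exposed to compounds for 16 h at 37 C.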

[4] = qHTS assay for small molecules that induce genotoxicity in human embryonic kidney cells expressing luciferase-tagged ATAD5 - cell viability (AID 651634; calls by dose curve; further: nearly all actives have a fitted effect of over 25% in size)
Summary of the method: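 Fluorescence from CellTiter-Fluor, reporting protease activity within live cells, served as the viability read-out. HEK293T cells carrying luciferase-tagged ATAD5 had been treated with compound for 15.5 hr at 37C.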

[5] = qHTS assay for small molecule disruptors of the mitochondrial membrane potential - cell viability (AID 720634; calls by dose curve;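 further: human HepG2 liver cancer cells; nearly all actives have a fitted effect of over 20% in size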)
Summary of the method: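 Cells: HepG2, 2,000/well, attached overnight. Compound 1 hr, 37 C/5% CO2. +m-MPI dye, +CellTiter-Glo 30 min RT. Readout: luminescence (ATP).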

[6] = qHTS assay for small molecule disruptors of the mitochondrial membrane potential (AID 720635); further: potency means the concentration at half of the fitted maximal effect
Summary of the method: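 Mitochondrial membrane potential tracked with Mito-MPS dye, red aggregates (ex 540/em 590 nm) against green monomers (ex 490/em 535 nm). Compound treatment 1 hr at 37C, dye 30 min in HepG2.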

[7] = qHTS assay to test for compound auto fluorescence at 535 nm (green) in HepG2 cells (AID 720675)
[8] = qHTS assay to test for compound auto fluorescence at 460 nm (blue) in HEK293 cells (AID 720678)
Summary of the method: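 Cells were seeded and left to adhere for 4-5 hr at 37C. Compounds were then pin-transferred. After an overnight incubation at 37C under 5% CO2, intrinsic fluorescence at 405/460 nm was measured and referenced to triamterene.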

[9] = qHTS assay to test for compound auto fluorescence at 590 nm (red) in HEK293 cells (AID 720679)
Summary of the method: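 Each well held 2,000 HEK293 cells in medium containing 10% dialyzed FBS. Following 4-5 hr attachment at 37C, 23 nL test compound or DMSO was added; plates sat overnight, and red fluorescence (540/590nm) was recorded.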

[10] = qHTS assay to test for compound auto fluorescence at 535 nm (green) in HEK293 cells (AID 720680)
[11] = qHTS assay to test for compound auto fluorescence at 460 nm (blue) in HEK293 cell free culture (AID 720681)
Summary of the method: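 Blue fluorescence (Ex 405/Em 460 nm, triamterene-equivalent) was read immediately after pin transfer of compound or DMSO into medium (DMEM, 10% FBS) without cells.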

[12] = qHTS assay to test for compound auto fluorescence at 535 nm (green) in HEK293 cell free culture (AID 720682)
Summary of the method: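 Each library compound, or DMSO control, is added by pintool to medium alone, comprising DMEM and 10% FBS. Emission at 535 nm following 485 nm excitation is quantified against fluorescein.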

[13] = qHTS assay to test for compound auto fluorescence at 590 nm (red) in HEK293 cell free culture (AID 720683)
Summary of the method: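 Red-channel autofluorescence of compounds in culture medium (DMEM, 10% FBS), no cells, measured at 540/590 nm. Rose Bengal sodium is the reference fluorophore for equivalence.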

[14] = qHTS assay to test for compound auto fluorescence at 590 nm (red) in HepG2 cell free culture (AID 720684)
Summary of the method: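 Plate contents were MEM with 10% FBS plus test compound or DMSO, no cells. Fluorescence was recorded with 540 nm excitation and 590 nm emission.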

[15] = qHTS assay to test for compound auto fluorescence at 460 nm (blue) in HepG2 cell free culture (AID 720685)
Summary of the method: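 Compound (23 nL) or DMSO pinned into cell-free MEM with 10% FBS; blue fluorescence read at 405/460 nm excitation/emission, expressed as auto-fluorescence equivalency to triamterene.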

[16] = qHTS assay to test for compound auto fluorescence at 535 nm (green) in HepG2 cell free culture (AID 720686)
[17] = qHTS assay to test for compound auto fluorescence at 460 nm (blue) in HepG2 cells (AID 720687)
Summary of the method: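 Blue-channel autofluorescence (Ex/Em 405/460 nm, triamterene-equivalent) was measured after 1 hr compound exposure at 37 C, 5% CO2. Cells were HepG2, plated overnight at 37 C in MEM plus 10% FBS.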

[18] = target: Glucocorticoid receptor (Homo sapiens) (UniProt P04150); assay: qHTS assay to identify small molecule agonists of the glucocorticoid receptor (GR) signaling pathway (AID 720691; active means well fitted activation curve with a large enough effect in the signal ratio in the repeat runs, not every such curve was filed as active; inconclusive means weak or mixed curves, or effect the other way; inactive means no such curve, though single readings can be large or run the other way; the % refers to the signal ratio); settings: GR-bla HeLa, beta-lactamase reporter ratio, 18 h
Summary of the method: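 Fluorescence intensity from LiveBLAzer B/G FRET substrate (2 h, room temperature) reports beta-lactamase expression driven by the glucocorticoid response element in GR-bla HeLa cells after 18 h compound exposure at 37 C.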

[19] = target: Glucocorticoid receptor (Homo sapiens) (UniProt P04150); assay: qHTS assay to identify small molecule antagonists of the glucocorticoid receptor (GR) signaling pathway (AID 720692; active means well fitted inhibition curve with a large enough effect in the signal ratio in the repeat runs, not every such curve was filed as active; inconclusive means weak or mixed curves, or effect the other way; inactive means no such curve, though single readings can be large or run the other way; the % refers to the signal ratio)
Summary of the method: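 HeLa GR-bla cells; cmpd + dex 5 nM final, 18 h 37 C; LiveBLAzer B/G FRET substrate 2 h RT; fluorescence intensity read. Antagonist mode, qHTS.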

[20] = qHTS assay to test for compound auto fluorescence at 590 nm (red) in HepG2 cells (AID 720674)
Summary of the method: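 Red autofluorescence (Ex/Em 540/590 nm, Rose Bengal sodium equivalents) was measured in HepG2 cells, 2,000 per well in MEM plus 10% FBS, plated overnight at 37 C. Readings were taken 1 hr after adding 23 nL compound or DMSO, at 37 C and 5% CO2.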

[21] = activation: at 62.4 µM (top of the series)
On the % scale 0 is the no-effect control and ±100 the full control effect.

Glucocorticoid receptor (Homo sapiens), sequence (P04150 whole entry, looked up): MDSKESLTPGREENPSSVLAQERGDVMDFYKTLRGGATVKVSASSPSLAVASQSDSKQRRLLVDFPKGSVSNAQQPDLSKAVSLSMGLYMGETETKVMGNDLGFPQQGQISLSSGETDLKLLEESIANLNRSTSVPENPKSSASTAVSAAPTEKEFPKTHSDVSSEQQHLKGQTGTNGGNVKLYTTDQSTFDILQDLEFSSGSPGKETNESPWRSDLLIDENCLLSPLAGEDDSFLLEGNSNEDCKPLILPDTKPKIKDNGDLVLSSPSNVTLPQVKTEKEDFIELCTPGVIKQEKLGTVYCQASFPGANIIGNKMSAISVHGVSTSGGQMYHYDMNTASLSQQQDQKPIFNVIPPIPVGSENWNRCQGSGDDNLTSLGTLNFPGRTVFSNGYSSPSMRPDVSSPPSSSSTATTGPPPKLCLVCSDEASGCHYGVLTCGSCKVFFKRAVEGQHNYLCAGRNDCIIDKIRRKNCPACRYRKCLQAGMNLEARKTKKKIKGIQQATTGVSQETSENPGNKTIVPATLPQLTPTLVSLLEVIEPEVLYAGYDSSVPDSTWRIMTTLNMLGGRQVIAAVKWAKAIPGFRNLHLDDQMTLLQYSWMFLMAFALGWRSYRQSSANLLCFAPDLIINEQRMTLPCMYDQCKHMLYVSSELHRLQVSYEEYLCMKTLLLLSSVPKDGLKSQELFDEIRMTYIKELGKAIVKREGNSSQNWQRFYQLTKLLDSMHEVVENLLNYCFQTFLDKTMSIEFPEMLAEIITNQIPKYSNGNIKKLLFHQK

CC1(C)S[C@@H]2[C@H](NC(=O)[C@@H](NC(=O)N3CCNC3=O)c3ccccc3)C(=O)N2[C@H]1C(=O)O
inactive: Potency [1] | Potency [2] | Potency [3] | Potency [4] | Potency [5] | Potency [6] | Potency [7] | Potency [8] | outcome [9] | outcome [10] | Potency [11] | outcome [12] | outcome [13] | outcome [14] | Potency [15] | Potency [16] | Potency [17] | Potency [18, 21] | Potency [19]

CN(C)CCc1c[nH]c2ccc(Cn3cncn3)cc12
inactive: Potency [1] | Potency [2] | Potency [3] | Potency [4] | Potency [5] | Potency [6] | Potency [7] | Potency [8] | outcome [9] | outcome [10] | Potency [11] | outcome [12] | outcome [13] | outcome [14] | Potency [15] | Potency [16] | Potency [17]

Cc1cn([C@H]2C[C@H](O)[C@@H](CO)O2)c(=O)[nH]c1=O
inactive: Potency [1] | Potency [2] | Potency [3] | Potency [4] | Potency [5] | Potency [6] | outcome [20] | Potency [7] | Potency [8] | outcome [10] | Potency [11] | outcome [12] | outcome [13] | outcome [14] | Potency [15] | Potency [16] | Potency [17] | Potency [19]

NCCO/C=C/[C@H](N)C(=O)O
inactive: Potency [1] | Potency [2] | Potency [3] | Potency [4] | Potency [5] | Potency [6] | outcome [20] | Potency [7] | Potency [8] | outcome [9] | Potency [11] | outcome [12] | outcome [13] | outcome [14] | Potency [15] | Potency [18, 21] | Potency [19]

FC(F)(F)C(F)(F)C(F)(F)C(F)(F)C(F)(F)F
inactive: Potency [1] | Potency [2] | Potency [3] | Potency [4] | Potency [5] | Potency [6] | Potency [7] | Potency [8] | outcome [9] | outcome [10] | Potency [11] | outcome [12] | outcome [13] | outcome [14] | Potency [15] | Potency [17]

CC/C(=C(/CC)c1ccc(OP(=O)(O)O)cc1)c1ccc(OP(=O)(O)O)cc1
inactive: Potency [1] | Potency [2] | Potency [3] | Potency [4] | Potency [5] | Potency [6] | Potency [7] | Potency [8] | outcome [9] | outcome [10] | Potency [11] | outcome [12] | outcome [13] | outcome [14] | Potency [15] | Potency [16] | Potency [17]

CC(C)=CCC/C(C)=C/CC/C(C)=C/CC/C(C)=C/CC1=C(C)C(=O)c2ccccc2C1=O
inactive: Potency [1] | Potency [2] | Potency [3] | Potency [4] | Potency [5] | outcome [20] | Potency [7] | Potency [8] | outcome [9] | Potency [11] | outcome [12] | outcome [13] | outcome [14] | Potency [15] | Potency [16] | Potency [17]
inactive and 13.3 µM (active): Potency [6]

CNCC(=O)N[C@@H](CCCN=C(N)N)C(=O)N[C@H](C(=O)N[C@@H](Cc1ccc(O)cc1)C(=O)N[C@H](C(=O)N[C@@H](Cc1cnc[nH]1)C(=O)N1CCC[C@H]1C(=O)N[C@@H](C)C(=O)O)C(C)C)C(C)C
inactive: Potency [1] | Potency [2] | Potency [3] | Potency [4] | Potency [5] | Potency [6] | Potency [7] | Potency [8] | outcome [9] | outcome [10] | Potency [11] | outcome [12] | outcome [13] | outcome [14] | Potency [15] | Potency [16] | Potency [18, 21] | Potency [19]

C[S+](C)CCC(N)C(=O)O (centres undefined)
inactive: Potency [1] | Potency [2] | Potency [3] | Potency [4] | Potency [5] | Potency [6] | Potency [7] | Potency [8] | outcome [9] | outcome [10] | Potency [11] | outcome [12] | outcome [13] | outcome [14] | Potency [15] | Potency [16] | Potency [17] | Potency [18, 21] | Potency [19]

C=N[C@@H](C(=O)N[C@@H]1C(=O)N2[C@@H]1SC(C)(C)[C@@H]2C(=O)O)c1ccccc1
inactive: Potency [1] | Potency [2] | Potency [3] | Potency [4] | Potency [5] | Potency [6] | outcome [20] | Potency [7] | Potency [8] | outcome [10] | Potency [11] | outcome [12] | outcome [13] | outcome [14] | Potency [15] | Potency [16] | Potency [17]

O=C1c2c(O)cccc2[C@H]([C@@H]2O[C@H](CO)[C@@H](O)[C@H](O)[C@H]2O)c2cc(CO)cc(O)c21
active: activation [18, 21] 14.2% [inconclusive]
inactive: Potency [1] | Potency [2] | Potency [3] | Potency [4] | Potency [5] | Potency [6] | outcome [20] | Potency [7] | Potency [8] | outcome [9] | Potency [11] | outcome [12] | outcome [13] | outcome [14] | Potency [15] | Potency [16] | activation ([18]; at 62.4 µM (top of the series)) -0.87% | Potency [19]

CCN1CCCC1CNC(=O)c1cc(S(=O)(=O)CC)ccc1OC (centres undefined)
inactive: Potency [1] | Potency [2] | Potency [3] | Potency [4] | Potency [5] | Potency [6] | outcome [20] | Potency [7] | Potency [8] | outcome [10] | Potency [11] | outcome [12] | outcome [13] | outcome [14] | Potency [15] | Potency [17] | Potency [18, 21] | Potency [19]

Cc1onc(-c2c(F)cccc2Cl)c1C(=O)N[C@@H]1C(=O)N2[C@@H]1SC(C)(C)[C@@H]2C(=O)O
inactive: Potency [1] | Potency [2] | Potency [3] | Potency [4] | Potency [5] | Potency [6] | outcome [20] | Potency [7] | Potency [8] | outcome [10] | Potency [11] | outcome [12] | outcome [13] | outcome [14] | Potency [15] | Potency [16] | Potency [18, 21] | Potency [19]

C[C@H](NCCc1ccc(O)cc1)[C@H](O)c1ccc(O)cc1
inactive: Potency [1] | Potency [2] | Potency [3] | Potency [4] | Potency [5] | Potency [6] | Potency [7] | Potency [8] | outcome [9] | outcome [10] | Potency [11] | outcome [12] | outcome [13] | outcome [14] | Potency [15] | Potency [16] | Potency [17] | Potency [18, 21] | Potency [19]

Reference: PubChem BioAssay (Tox21)
